# An excerpt weighted towards active compounds, which were near 4.3% of everything screened.
# D3 ag: agonists of human D3 dopamine receptor | P35462 | D3R DiscoveRx beta-arrestin cells, luminescence, 90 min | max activation, % | 0.58% of 410,000 active; in the data active = max activation above about 30%; also: 0% is about no effect
#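 Cells at 1500/well, incubated overnight, then treated with pinned compounds (dopamine as control) for 90 min at 37 degrees C. DiscoveRx reagent added for 30 - 60 minutes at room temperature; luminescence read.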
# GLP1R inv ag: GLP-1 receptor (human) inverse agonism; HEK293 GLP-1R CRE-luciferase, luminescence, 24 h; GLP-1R form is constitutively active; Potency, µM (titrated, usually from 38.3 µM), without a hit: at the highest dose activity change, negative = inhibition, most hits filed as inhibitors; 1.6% of 410,000 active; also: potency is read from the fitted curve at half-maximal effect; % is scaled to controls: 0 for no effect and ±100 for the full control effect; nearly all actives have a fitted effect of over 55% in size
# Target sequence (P43220 whole entry, looked up): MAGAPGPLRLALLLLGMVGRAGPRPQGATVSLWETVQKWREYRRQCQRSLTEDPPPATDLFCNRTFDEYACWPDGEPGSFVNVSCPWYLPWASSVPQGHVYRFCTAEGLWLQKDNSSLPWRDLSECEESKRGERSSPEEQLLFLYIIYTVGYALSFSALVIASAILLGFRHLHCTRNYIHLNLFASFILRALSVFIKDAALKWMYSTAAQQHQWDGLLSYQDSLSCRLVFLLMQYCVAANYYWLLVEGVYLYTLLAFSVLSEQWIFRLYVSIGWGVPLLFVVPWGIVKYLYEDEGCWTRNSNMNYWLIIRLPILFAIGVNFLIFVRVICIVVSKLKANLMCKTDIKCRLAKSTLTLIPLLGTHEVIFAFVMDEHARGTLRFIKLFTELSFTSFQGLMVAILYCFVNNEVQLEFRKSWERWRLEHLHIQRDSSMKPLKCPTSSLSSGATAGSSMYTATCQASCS
#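 Seeding at 200 cells/uL, 12 h culture, 24 hr compound treatment, then luciferase reagent and a luminescence read; cells are HEK293 stably expressing a constitutively active GLP-1R plus cAMP-responsive luciferase.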
# GLP-1R agonist: agonists of human GLP-1 receptor | P43220 | HEK293 GLP-1R CRE-luciferase, luminescence, 4-6 h; cells express a hypersensitive GLP-1R form | Potency, µM (top dose mostly 45.6 µM), for the others: top-dose activation, usual class: activators | 0.007% of 380,000 active | AID 624172; also: potency is read from the fitted curve at half-maximal effect; % of control where 0% means no effect
# DRD3 antagonist: antagonists of human D3 dopamine receptor; D3R cells, DiscoveRx beta-arrestin luminescence, antagonist mode; stronger effect = lower value; max response, negative = inhibition, %; AID 652054; 2.5% of 360,000 active; in the data active = max response below about -50%; inconclusive = no clear call, values can overlap the other calls; also: % is scaled to controls: 0 for no effect and ±100 for the full control effect
#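 Cells expressing the human receptor were seeded at 1500 cells/well, incubated overnight at 37 degrees C in 5% CO2, then exposed to library compounds with dopamine controls for 90 minutes at 37 degrees C before luminescent detection.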
# * = called active by the depositor; ? = inconclusive; · = no result given. Unless noted, calls follow the shape of the dose curve; as a rule, active = well fitted curve in the direction sought with a large enough effect; inconclusive = small, poorly fitted or top-dose-only effect, or another doubt; inactive = no such curve, though single readings can be large; an effect the other way counts as inactive or inconclusive.
SMILES,D3 ag,GLP1R inv ag,GLP-1R agonist,DRD3 antagonist
Cc1csc(NC(=O)c2c(-c3c(Cl)cccc3Cl)noc2C)n1,-9,11µM*,1%,-7
Cc1ccc(NC(=O)CN2C(=O)CCn3nc(-c4cccn4C)cc32)c(Cl)c1,-4,4%,·,·
CCOC(=O)c1ccc(NC(=O)Cn2nnc(-c3ccc(C(F)(F)F)cc3)n2)cc1,-6,-12%,0%,·
CCCCN1C(=S)NC[C@@H]1Cc1cccc2ccccc12,-1,?,14%,4
O=C(c1cccs1)c1cn(CCOc2ccc(F)cc2)c2ccccc12,-12,11µM*,·,·
Cc1ccc(CNc2ccc(Cl)cc2[N+](=O)[O-])cc1,-2,13%,2%,-9
Cc1ccc(CN2CCN(C3CCCC3)C(CCO)C2)s1 (stereo not given),-23,1%,-3%,-51*
O=C(NCC1CCCO1)c1ccc(S(=O)(=O)N2CCC(c3nc4ccc(Cl)cc4[nH]3)CC2)cc1 (stereo not given),-6,-4%,-6%,-62*
CCOc1cc(CNc2ccc(N3CCOCC3)cc2)cc(Br)c1OCC,37*,?,12%,16
CCOC(=O)c1sc(=S)n(Cc2ccccc2)c1C,-4,8.9µM*,16%,5
CC1(C(=O)NS(=O)(=O)C2CC2)CCN(C(=O)c2ccc3c(c2)OCO3)C1 (stereo not given),2,8%,0%,14
CCCCNS(=O)(=O)CCNCc1ccco1,43*,8%,-2%,-9
COc1cc(C(=O)Nc2ccc(-c3cc(C(F)(F)F)nn3-c3ccccc3)cc2)cc(OC)c1OC,6,7.9µM*,·,·
Cc1ccc(Cl)cc1N1CCN(C(=O)C2CCN(c3nnc(-n4cccc4)s3)CC2)CC1,2,3.5µM*,-1%,-6
CN(C)S(=O)(=O)c1cccc(NC(=S)Nc2cccc3cnccc23)c1,-15,?,-1%,-59*
Cc1ccc(Cl)cc1NC(=O)Cn1c(=O)oc2cc(S(=O)(=O)N3CCCC3)ccc21,-2,-23%,·,·
CCOC(=O)c1c(C)c(C)n(Cc2cccc(OC)c2OC)c1C,-3,?,10%,-15
Clc1ccc2nc(C3CCN(Cc4ccccc4)CC3)[nH]c2c1,-32,?,-5%,-87*
C[C@H](NC(=O)COc1ccc(Cl)cc1)C(=O)N1CCC2(CC1)NCCc1[nH]cnc12,8,-8%,-2%,14
COc1ccc(O)c(/C=N/Nc2nc(Nc3ccccc3)nc(-n3nc(C)cc3C)n2)c1,-39,?,-13%,-117*
CCOC(=O)[C@@H]1[C@H]2COc3cc(OC)ccc3[C@@H]2N2C(=O)N(c3ccc(Cl)cc3)C(=O)[C@]12C,34*,?,3%,-25
Cc1ccccc1OCC(=O)N1N=C(C(F)(F)F)CC1(O)C(C)(C)C (stereo not given),-5,8.9µM*,-19%,-18
N=C1N(c2ccccc2)C(=S)C(=Nc2ccccc2)N1c1ccccc1,-11,13µM*,11%,-61*
C=CCn1c(NCc2cc(Cl)ccc2O)nc2ccccc21,5,11µM*,4%,6
CCOc1ccc(NC(=O)CCN2CCN(c3ccccc3)CC2)cc1,26,-15%,-4%,-52*
SMILES,D3 ag,GLP1R inv ag,GLP-1R agonist,DRD3 antagonist
CCC(Sc1nc2ccccc2c2nc(CCc3c(C)n[nH]c3C)nn12)C(=O)Nc1ccccc1F (stereo not given),-2,8%,·,·
CC(C)(C)c1ccccc1OCCN1CCCC1,-26,-14%,-10%,-79*
CCN(C(=O)c1ccc2c(c1)N(Cc1cccc(Cl)c1)C(=O)c1ccccc1S2=O)c1ccccc1 (stereo not given),-20,10µM*,·,·
Cc1ccc(C(=O)NCC(c2ccco2)N2CCc3ccccc32)cc1 (stereo not given),3,10µM*,-2%,-22
CCOC(=O)c1c(-c2ccccc2)oc2ccc(NS(=O)(=O)c3ccccc3)cc12,17,?,·,·
CC(C)NC(=O)COc1coc(CN2CCN(Cc3ccccc3)CC2)cc1=O,6,15%,6%,-3
CCC(=O)Nc1nc2ccccc2n1CCN1CCOCC1,-2,-11%,0%,17
COc1cc(NC(=NS(=O)(=O)c2ccccc2)c2ccccc2)ncn1,-30,4%,18%,-100*
CC(C)C[C@H]1CN([C@@H](Cc2ccc(O)cc2)CN2CCC[C@@H]2CN2C(=S)NC[C@@H]2Cc2ccccc2)C(=S)N1CC1CCCCCC1,-9,?,5%,9
CN(C)[C@@H]1C(=O)C(C(=O)NCN2CCCC2)=C(O)[C@@]2(O)C(=O)C3=C(O)c4c(O)cccc4[C@@](C)(O)C3C[C@@H]12 (stereo not given in full),-26,·,·,·
COc1ccccc1C(=O)Nc1ccc2c(c1)CN(Cc1cnc(C)s1)CC2,-2,6%,1%,-16
CS(=O)(=O)c1nc(S(=O)(=O)c2ccc(Cl)cc2)c(NCCN2CCOCC2)s1,11,7%,5%,5
O=C(CC1SC(=O)N(c2ccccc2)C1=O)Nc1cccc2ccccc12 (stereo not given),8,19%,-4%,6
COc1ccc([C@H]2CC(=O)C=C(c3cccc4c3sc3ccccc34)C2)cc1OC,13,1%,-3%,4
COc1ccc(-c2csc3nc(-c4ccc(F)cc4)oc(=O)c23)cc1OC,-8,8%,·,·
COc1ccc(C(=O)N2CCCC(c3ccccc3)C2)cc1 (stereo not given),-2,?,?,?
Cc1ccccc1-n1c(C)nnc1SCC(=O)NCC1CCCO1 (stereo not given),-9,0%,1%,-23
Cc1cccc(-c2nnc(SCCC(=O)O)o2)c1,1,-13%,-9%,·
Nc1nc(Cl)cc(NCCc2ccc(O)cc2)n1,-25,122%,35%,2
Cc1ccc(N(C)C(=O)c2noc3c2CCCCC3)cc1C,-13,-20%,·,·
COc1ccc(Cl)cc1NC(=O)Cn1c(=O)n(Cc2nc(C)no2)c(=O)c2ccccc21,-17,11%,·,·
COc1ccc(NS(=O)(=O)c2cccc(C(=O)NC3CCN(Cc4ccccc4)CC3)c2)cc1,-23,?,4%,-53*
CC(C)[C@@H]1CN=C(N)N1C[C@@H]1CCCN1C[C@H](C)N1C[C@@H](Cc2ccccc2)N(CCc2ccc(Cl)c(Cl)c2)C1=N,-20,-15%,-3%,-60*
C=C(C)Cn1c(SCC(=O)Nc2cccc(C)c2)nc2sc3c(c2c1=O)CCCC3,34*,3%,·,·
C(=C/c1ccnc2nc(SC/C=C/c3ccccc3)nn12)/c1ccccc1,-22,-3%,13%,-16
